The campaign covered roughly 55,000 sequences. About 4,100 (7.5%) were called active. Cut-off read from the data, not from the text of the source: active = GI50 up to about 1.1 µM and inactive = higher. These entries were drawn from the full list. Results with a measured potency or affinity are listed apart.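 96-well plates; 48 h exposure; 5 concentrations. Endpoints by linear interpolation between flanking doses. Not reached: highest tested concentration assigned. Abbreviation: GI50, concentration required for 50% inhibition of growth.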
What follows are substances tested on SF-539 (assay: NCI tumour cell line growth inhibition, 48 h).
Substance “[Bis(aminomethyl)tetramethylenesilane]dichloropaltinum(II), CHEMBL2146205” has a GI50 of 20.5 µM.
“[Bis(aminomethyl)pentamethylenesilane]tetrachloropaltinum(IV), CHEMBL2146204” showed a GI50 of 0.558 µM.
“[Bis(aminomethyl)diethylsilane]tetrachloroplatinum(IV), CHEMBL2146203” gave a GI50 of 2.49 µM.
“[Bis(aminomethyl)tetramethylenesilane]tetrachloropaltinum(IV), CHEMBL2146189” was tested, and the GI50 was 2.18 µM.
With “[Bis(aminomethyl)dimethylsilane]dichloroplatinum (II), CHEMBL2146201” the GI50 was 23.4 µM.
With “cis-Bis[[(trimethylsilyl)methyl]amino]tetrachloroplatinum(IV), CHEMBL2146191” the GI50 was 4.24 µM.
With “[Bis(aminomethyl)dimethylsilane]tetrachloroplatinum(IV), CHEMBL2146190” the GI50 was 4.99 µM.
Work on “[Bis(aminomethyl)pentamethylenesilane]dichloropaltinum(II), CHEMBL2146202” yielded a GI50 of 1.48 µM.
Work on “mu-(1,7-nanodiamine-N,N')bis-(cis-aminedichloroplatimum (II)), CHEMBL2146215” yielded a GI50 of 27.4 µM.
Substance CISPLATIN, CHEMBL11359 has a GI50 of 1.66 µM.
In the case of “[Bis(aminomethyl)ethylmethylsilane]tetrachloroplatinum(IV), CHEMBL2146192”, the GI50 is reported as 3.05 µM.
